Compounds with a hit are over-represented: about 2.9% of the library has one in this group of screens.
KKLEB tox: cytotoxicity in KKLEB CF airway cells, primary screen, cytotoxicity control for CF NF-kB inhibitor project, cell-based, uHTS, fluorescence assay plates | KKLEB CF airway cells viability, ATPlite luminescence, overnight; stronger effect = lower value; cells stimulated with P. aeruginosa culture filtrate | activity change (cytotoxicity), % at 5 µM | 360,000 tested, 0.36% active;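 active = corrected activity change at or below -50% at 5 µM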
HIF-2a block: HIF-2a reporter inhibitors, primary screen, luminescence, 786-0 RCC cells. 360,000 tested, 0.72% active. 786-0 RCC cells HIF-2a reporter, luciferase luminescence, overnight. inhibition, % at 18.8 µM;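 active = inhibition of the luminescence signal of 40% or more relative to plate controls, in a single-dose primary screen at 18.75 µM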
CF NFkB block: inhibitors of PAF-induced NF-kB signaling, primary screen, cell-based, GFP fluorescence, uHTS. KKLEB NF-kB-GFP reporter, GFP fluorescence overnight. inhibition, % at 5 µM. 360,000 tested, 0.86% active. AID 588850, 2011;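 active = at least 50% inhibition at 5 µM, scaled per plate between neutral and stimulator controls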;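 also: PAF is a Pseudomonas aeruginosa culture filtrate used as stimulus; plate controls were PAF-stimulated DMSO wells for no effect and unstimulated DMSO wells for full effect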
Shn3 3UTR inh: reduction of Shn3 3'UTR firefly luciferase signal, primary screen, Schnurri-3 inhibitor project, cell-based, Clone20 osteoblasts, set 2; Clone20 osteoblast Shn3 3'UTR firefly luciferase, 24 h; inhibition, % at 12.5 µM; 360,000 tested, 0.52% active; AID 588674, 2011;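 active = mean inhibition of at least 75% with every replicate also reaching 75%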;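 also: 0% = median of neutral control wells and 100% = pilot-screen positive control compound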
EBV LMP1 NFkB: EBV LMP1-driven NF-kappaB luciferase reporter inhibitors, primary screen, cell-based, luminescence, single point; inhibition, % at 12.5 µM; 350,000 tested, 0.69% active; LMP1-induced NF-kappaB luciferase reporter cells; AID 504558, 2011; in the data active = inhibition above about 41%;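 also: 0% = neutral control wells and 100% = reference inhibitor control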
Peg3 prom inh: Peg3 promoter-driven luciferase inhibitors, primary screen, cell-based, HeLa, luciferase luminescence. 360,000 tested, 1.7% active. inhibition, % at 20 µM. HeLa PEG-Prom luciferase reporter, overnight;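 active = inhibition of at least 50% at 20 µM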
An asterisk follows results filed as active; ? = inconclusive; · = no result shown; ! = not active in a repeat.

SMILES	KKLEB tox	HIF-2a block	CF NFkB block	Shn3 3UTR inh	EBV LMP1 NFkB	Peg3 prom inh
Cc1nc(NCCc2ccc(F)cc2)c(C#N)c(C)c1[N+](=O)[O-]	12	-7	-2	-6	-4	51*
O=C(NNC(=O)c1ccc(F)cc1F)c1ccc2c(c1)OCO2	12	-201	-8	-28	-18	-159
COc1cc2nc(NC(=O)c3ccco3)sc(=O)c2cc1OC	-40	-9	35	18	42*	7
COc1ccccc1-c1noc(-c2ccccc2)n1	-1	-228	-19	-45	47*	-289
COc1ccc(C=CC(=O)c2ccc(OC)c(OC)c2O)cc1OC	-1	-1	-54	6	29	-1
CCOc1ccc(C(=O)NC(=S)N(Cc2ccccc2)Cc2ccccc2)cc1	-8	4	-3	33	50*	11
Cc1ccc(NC(=O)CCC(=O)NNC(=O)COc2ccc([N+](=O)[O-])cc2)c(C)c1	22	9	-44	6	-4	0
Cc1ccc(OC(C)C(=O)N2CCN(c3ccccn3)CC2)cc1 (centres undefined)	-20	6	-17	-20	4	0
C=C1C(=O)C23C(O)C1CCC2C12CCCC(C)(COC(C)=O)C1C(O)C3(O)OC2 (centres undefined)	-91*	93*	91*	94*	?	107*
CCN(CC)CCCNC(=O)c1cc(-c2ccccc2)c(N2CCCCC2)s1	-1	3	-8	-8	12	97*
CC1CCC(C(C)C)C(OC(=O)COC(=O)c2cc(O)ccc2N)C1 (centres undefined)	3	0	16	-10	1	20
O=C(Cc1ccc(Cl)cc1)Nc1ccc(N2CCN(C(=O)c3ccco3)CC2)cc1	10	19	-12	90*	13	12
CC(C)N=C(NC#N)SCc1ccccc1F	10	-4	-6	-6	-8	0
CCOc1ccc(-c2nc(CSCC(=O)NC3CC3)c(C)o2)cc1	20	-28	2	70	15	-16
Cc1nc(NC(=O)c2ccco2)sc1-c1csc(Nc2ccc(Cl)cc2)n1	-3	6	38	6	-38	35
O=C1NC(=Nc2ccccc2Cl)S/C1=C\c1ccc(C(=O)O)cc1	-18	2	3	2	2	-13
CCOC(=O)/C(=C/c1ccc(N2CCC(c3ccccc3)=N2)cc1)C(C)=O	-12	-65	-5	-51	94*	-165
O=[N+]([O-])c1cc(Cl)c(O)c2ncccc12	1	3	15	10	15	57*
Cc1ccccc1CN(c1ccc(C(=O)NCc2cccnc2)cc1)S(C)(=O)=O	8	12	7	-18	52*	11
O=C1C(C2=NC(c3ccccn3)C3C(=O)N(c4ccc(Cl)cc4Cl)C(=O)C23)=C(O)c2ccccc21 (centres undefined)	-39	16	53*	13	-10	51*
O=C(NNC(=S)Nc1cccc(C(F)(F)F)c1)c1ccccc1Cl	7	-72	-6	3	1	10
O=C(N/N=C/c1ccc([N+](=O)[O-])o1)c1cc2c(ccc3ccccc32)o1	-12	-7	-18	14	-109	54*
O=C(OCCC12CC3CC(CC(C3)C1)C2)c1ccc(NCc2cc(O)ccc2O)cc1	-12	77*	21	99*	-25	-34
CN1CCN(c2ccc(CNC(=O)c3ccc(-c4ccc(F)c(F)c4)c4ccoc34)cc2)CC1	9	-30	-16	-1	·	63*
Cc1cc(=O)[nH]c(NN=Cc2c(Cl)cccc2Cl)n1	-11	-45	18	12	5	-27
SMILES	KKLEB tox	HIF-2a block	CF NFkB block	Shn3 3UTR inh	EBV LMP1 NFkB	Peg3 prom inh
C1CCC(C(CC2CCCCN2)C2CCCCC2)CC1 (centres undefined)	-17	-25	10	?	-6	104*
Cc1ccc(-c2nn3c(C)nnc3c3ccccc23)cc1S(=O)(=O)NC(C)c1ccccc1 (centres undefined)	-63*	17	-86	14	4	19
Fc1ccccc1-c1ccc(/C=N/Nc2nc3ccccc3[nH]2)o1	-55*	-184	-8	-60	-19	-226
COc1ccc(C(=O)N[C@H](C(=O)NCCc2ccc3c(c2)OCCO3)C(C)C)cc1	11	4	8	13	0	-2
CCOC(=O)C1=C(C)c2ccccc2N(S(=O)(=O)C(F)(F)F)C1C(=O)OCC (centres undefined)	9	8	-6	-12	-6	1
OC(CNc1ccnc2cc(Cl)ccc12)CNC1CCCCC1 (centres undefined)	-4	-30	-7	44	1	100*
C[C@H](CO)N1C[C@H](C)[C@@H](CN(C)C(=O)CCC(F)(F)F)OCc2cnnn2CCCC1=O	12	7	-8	-6	0	-14
CC(C)NC(=S)NCc1cccnc1	-14	14	-1	4	-2	3
COC(=O)N1C(=O)[C@](c2ccccc2)(C2CCCC2)N1C(=O)OC	-16	27	11	11	1	30
CCSc1nnc(NC(=O)CCn2c(=O)oc3ccccc32)s1	12	7	5	20	79*	-7
O=C1C2C3C=CC(C4CC34)C2C(=O)N1/N=C/c1c[nH]c2ccccc12 (centres undefined)	0	-233	12	-5	-14	-179
CCn1c2ccccc2c2cc(/C=N/n3c(-c4cc(C)[nH]n4)n[nH]c3=S)ccc21	6	19	-7	5	87*	-2
COc1ccc(/C=C2\C(=O)N(c3c(Cl)cc(Cl)cc3Cl)N=C2NC(=O)c2cccc([N+](=O)[O-])c2)cc1	-1	45*	-15	63	2	77*
Cc1nn(C(C)C)c(C)c1CN1CCC(C(=O)Nc2cccc(-c3cccc(F)c3)c2)CC1	-5	0	31	14	10	89*
CSc1cccc(CNC(=O)C2CCC(=O)N(CC3CCCCC3)C2)c1 (centres undefined)	4	-5	-5	25	-5	12
COc1ccc(/C=C2/Sc3ccc(C(=O)NCCN4CCCCCC4)cc3NC2=O)cc1	-8	3	5	53	-1	105*
CS(=O)(=O)c1ccc(Cl)c(NC(=O)COC(=O)c2ccc(-n3cnnn3)cc2)c1	13	5	-17	-18	-5	-2
CCn1c2ccccc2c2cc(/C=N/n3cnnc3)ccc21	-26	23	-13	28	83*	38
C[N+]1(C)CC[C@H](OC(=O)[C@@](O)(c2ccccc2)C2CCCC2)C1	-67*	-9	-26	2	-9	-4
CCCCCC(=O)NC(=S)NC1C2CC3CC(C2)CC1C3 (centres undefined)	-6	-24	13	8	-1	-20
CCn1cc(CN(C)S(=O)(=O)c2cccc([N+](=O)[O-])c2)cn1	-4	1	7	-5	-3	6

From PubChem
